# Screening results deposited in PubChem BioAssay by National Center for Advancing Translational Sciences (NCATS).
# HCV inhibitor – blocks hepatitis C virus; Huh7.5.1 HCVcc-Cre infection, luciferase reporter, 44 h; actives 3.4% (n = 340,000); Potency, µM (highest dose often 41.8 µM), actives largely listed as inhibitors; AID 651820
#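 Infectious HCV cell culture screen: compound-treated cells (1,000/well, pre-plated 4 h) are infected with HCVcc-Cre at roughly 0.5 moi and grown 44 h. Infection is quantified by luciferase signal after 15 min substrate incubation at room temperature.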
# Pf growth 48h – inhibits P. falciparum growth in the first generation, 48 h; P. falciparum luciferase growth in erythrocytes, 48 h; Potency, µM (titrated, usually from 28.7 µM), usual class: inhibitors; actives 5.9% (n = 310,000); AID 504832
#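 Erythrocytes infected with P. falciparum carrying an integrated firefly luciferase reporter (2% hematocrit, 0.1% parasitemia final) were exposed to compounds in RPMI 1640 with 0.5% Albumax at 37 C, 5% CO2. Growth inhibition was scored as reduced luminescence.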
# HCMV antiviral – inhibitors of human cytomegalovirus | HFF cells, HCMV-luciferase reporter, 72 h; stronger effect = lower value | activity change, negative = inhibition, % at 57.5 µM | actives 4.5% (n = 410,000); in the data active = activity change below about -60%; inconclusive = no clear call, values can overlap the other calls; inactive = above about -39%
#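 Two-dose cell screen: HFF monolayers treated with compounds and infected with luciferase-expressing HCMV at 1 PFU/cell, 72 h at 37C, then lysed for luciferase measurement.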
# Pf growth 96h – P. falciparum growth inhibition at 96 hour, primary screen for plastid delayed-death inhibitors. P. falciparum luciferase reporter growth, 96 h. Potency, µM (series often up to 28.7 µM), most hits filed as inhibitors. actives 6.9% (n = 320,000)
#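 Plates of compound plus infected erythrocytes (2% hematocrit, 0.05% parasitemia final) incubate 96 hours, 37 C, 5% CO2. Detection reagent added; reduced luminescence from the parasites' luciferase reporter flags inhibition.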
# Numbers stand for hits; - = inactive; ? = inconclusive; . = no result given; + = active, no number; ! = not confirmed by another sample; [ ] = dose if it differs, or a comment. Shown are actives, neighbours in structure and some others; about 13% of the full set was active somewhere. Unless noted, calls follow the shape of the dose curve; as a rule, active = well fitted inhibition curve with a large enough effect; inconclusive = small, poorly fitted or top-dose-only effect, or another doubt; inactive = no such curve, though single readings can be large or run the other way.
SMILES,HCV inhibitor,Pf growth 48h,HCMV antiviral,Pf growth 96h
CCNc1nc(CC)nc2c1oc1ccccc12,-,-,-,?
Cc1ccc(/C=C\c2nccc3c2[nH]c2ccccc23)cc1,?,2.62µM,-,?
CCc1ccc(-n2nc(C)c3c2NC(=O)CSC3c2ccc(OC)cc2OC)cc1 (centres undefined),.,.,-67,.
Cc1ccc(C(=O)NCC(c2ccco2)S(=O)(=O)c2ccccc2)cc1C (centres undefined),.,.,-,.
CCC/C(=N\NC(=O)c1ccco1)c1ccc(Cl)s1,?,-,-,13µM
Cc1cc(C)cc(NC(=O)C2CCCN(c3nc(C)cc(C)n3)C2)c1 (centres undefined),.,.,-,.
COc1ccc(C(=O)c2c(N)sc3c2CCN(C(=O)OC(C)(C)C)C3)cc1,?,13µM,-84,?
Cc1ccc(NCc2cccn2-c2nnc(N3CCC(C(=O)NCCc4ccccc4)CC3)s2)cc1,.,.,-,.
CCCSc1nc2sc3c(c2c(=O)n1-c1ccccc1)CCC(C)C3 (centres undefined),.,.,-,.
COc1ccc2c(CNCCc3ccccc3OC)c(C(=O)O)n(Cc3ccc(F)cc3Cl)c2c1,.,.,-108,.
O=C(CCN1C(=O)C2C3C=CC(C3)C2C1=O)Nc1nccs1 (centres undefined),-,-,-69,?
Cc1cc(CC(=O)O)c(C)n1-c1ccc(Cl)cc1,.,?,-,11µM
COc1cccc(Nc2nc(C)nc3c2oc2ccccc23)c1,11µM,-[0.00184 µM],-,-
O=C1CC(c2cccc(O)c2)c2cc3c(cc2N1)OCO3 (centres undefined),.,.,-,.
C/C(Cl)=C\Cn1c(NCCc2ccccc2)nc2c1c(=O)n(C)c(=O)n2C,2.5µM,9.3µM,-95,-
CCSc1nnc(NC(=O)NC(CC)(C(F)(F)F)C(F)(F)F)s1,?,12µM,-79,?
CCOC(=O)c1c(C2CCN(C(=O)OCC)CC2)nc2ccccn12,-,.,-,5.2µM
Cc1ccc(/C=N/NC(=O)c2ccccc2OCc2ccc(F)cc2)o1,10µM,?,?,?
CC1(C)Cc2nc(Cl)c(C#N)cc2CO1,-,-,-100,-
CCCOc1cccc(C(=O)Nc2cccc(NC(=O)c3ccco3)c2)c1,25.1µM,?,-,.
COc1cccc(/C=N/NC(=O)c2ccc(-c3ccccc3)cc2)c1O,?,.,-97.6,7.38µM
Cc1ccc(S(=O)(=O)c2c(N)n(CCCO)c3nc4ccccc4nc23)cc1,-,.,.,?
CN(C)CCCn1c(=S)[nH]c2ccccc2c1=O,-,-,-,-
O=c1c(Cl)c(Cl)cnn1Cc1ccc(F)cc1,8.9µM,-,-99,?
Cc1cc(C)c(NC(=O)Cn2nnc(-c3nc(-c4ccncc4)no3)c2N)c(C)c1,.,.,-,.
SMILES,HCV inhibitor,Pf growth 48h,HCMV antiviral,Pf growth 96h
COc1ccc(Nc2cc3[nH]c(-c4ccccc4)cc3cn2)cc1,.,.,-,.
CCOC(=O)N1CCN(C(=O)CCN2C(=O)/C(=C\c3ccccc3OC)SC2=S)CC1,-,?,.,-
CCCCn1c(=O)n(CC(=O)Nc2ccc(OC)c(Cl)c2)c(=O)c2c1nc(CO)n2CCC,-,10µM,-,.
O=CN1N=C(c2ccccc2)CC1c1ccccc1[N+](=O)[O-] (centres undefined),-,-,-,-
Cc1ccc(C2=NN(C(=O)c3cccs3)C(c3ccccc3O)C2)cc1 (centres undefined),-,?,-61,-
CC(Sc1nc2ccccc2c(=O)n1C)C(=O)Nc1ccc2c(c1)OCCO2 (centres undefined),10µM,0.15µM,-80,0.17µM
Cc1ccccc1OCCC(=O)Nc1cc(S(=O)(=O)N2CCCCC2)ccc1N1CCN(C)CC1,?,.,-,.
COc1ccc(-c2nc(CN3CCN(C(=O)c4ccco4)CC3)c(C)o2)c(OC)c1C,-,7.4µM,-,-
COc1ccc(OCCNc2cc(Cl)ccc2[N+](=O)[O-])cc1,?,-,-65,-
O=C(Nc1ccc(S(=O)(=O)N2CCOCC2)cc1)C1CCN(S(=O)(=O)c2ccc(F)cc2)CC1,?,?,-66,?
CN(/N=C/c1cc(Br)cc(Br)c1O)c1cccc(C(F)(F)F)n1,-,4.15µM,-65.2,?
C/C(=N\N1CCCCCC1)c1c(O)n(C2CCCCC2)c(=O)[nH]c1=O,-,?,-,13µM
CCSC1=N/C(=C\c2ccccc2)C(=O)N1c1ccc(OC)cc1,10µM,?,?,?
O=S(=O)(NCCCCCNS(=O)(=O)c1c(F)cccc1F)c1ccc2c(c1)OCCO2,.,-,-,?
Nc1ccc(N2CCCCC2)c(S(=O)(=O)Nc2ccccc2Cl)c1,-,-,?,-
COc1ccc(OCc2nnc(SCC(=O)N3CCCC3)o2)cc1,-,-,-,?
COc1cccc(C2C(C(=O)Nc3ccccc3)=C(C)N=c3s/c(=C/c4ccc(OCC(=O)O)cc4)c(=O)n32)c1 (centres undefined),-,7.4µM,-,1.2µM
CCC(C)NC(=O)C1CCCN(c2nc(C)cc(OC)n2)C1 (centres undefined),-,-,-,-
COc1cccc(NC(=O)CSc2nccn2Cc2ccc3c(c2)OCO3)c1,.,.,-,.
CCc1ccc(N(CC(=O)N2CCOCC2)S(C)(=O)=O)cc1,-,-,-,13.1µM
CCOC(=O)c1c(C)oc2c1C(=O)c1ccccc1C2=O,5.6µM,0.74µM,-,-
COc1ccc(CNC(=O)CCCN2C(=O)CCn3nc(-c4cn(C)c5ccccc45)cc32)cc1,.,.,-,.
Cc1nnc(SCC(=O)c2ccc(S(=O)(=O)N3CCOCC3)cc2)n1-c1ccccc1,-,?,-,-
CCCn1c(=O)c2ccccc2n2c(SCCOc3ccc(OC)cc3)nnc12,-,?,-,-
CCN(C(=O)CN1C(=O)c2ccccc2Sc2ccc(C(=O)OC)cc21)c1cccc(C)c1,.,.,-,.
SMILES,HCV inhibitor,Pf growth 48h,HCMV antiviral,Pf growth 96h
COC(=O)C1=NN(c2ccccc2)C2(S1)S/C(=C\c1ccccc1)C(=O)N2c1ccccc1 (centres undefined),?,13µM,-,.
COc1cccc(C2C(C(=O)Nc3cccnc3)=C(C)Nc3nc(SCc4ccccc4)nn32)c1 (centres undefined),.,.,-,.
Cc1cccc(/C=N/NC(=O)c2ccccc2OCc2cccc(Br)c2)n1,?,14.7µM,-,?
CCn1c(SCC(=O)NC(C)(C)C)nnc1-c1ccncc1,-,-,-,-
CC(C)=CC(=O)Nc1ccccc1C(N)=O,-,-,-74,-
CCOc1ccc(-c2nn(CC(=O)NC3CCCC3)c3c2cnc2ccc(C)cc23)cc1,.,.,-,.
CCCCC(CC)CNC(=O)c1cc2ccccc2c(=O)o1 (centres undefined),-,-,-,-
Cc1ccc(C)c(Cn2c(=O)c3c(nc4n3CCN4Cc3ccco3)n(C)c2=O)c1,-,8.28µM,-,?
Oc1c(C(c2ccccc2)N2CCC3(CC2)OCCO3)sc2nc(-c3ccco3)nn12 (centres undefined),.,.,-,.
COc1ccccc1C(=O)NCCC(=O)N1CC=C(c2ccccc2)CC1,-,11.7µM,-,?
